Here are results for eleven molecules from PubChem BioAssay (EPA / NIEHS).

Several values for one entry are separate records, joined by “and”; a condition that tells them apart may be missing. Equal entries are not always repeated. Results filed as inconclusive are left out. Activity calls are given as the source filed them. Rule for the calls, unless noted: active = hit-call score of the fitted dose curve at least 0.9, where 1 is the maximum; inactive = score below 0.9.

Assay [1] concerns the target Retinoic acid receptor RXR-alpha (Homo sapiens) (UniProt P19793). Kind of assay: ATG_RXRa_TRANS: Attagene TRANS-FACTORIAL HepG2 Assay for human Retinoid X Receptor alpha (RXRa) (AID 2283012; active = hit-call score of the fitted dose curve at least 0.9, where 1 is the maximum). Summed up: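 Measures exogenous chimeric NR-GAL4 activity in transfected HepG2 liver cells after 24 h of dosing. Induced reporter mRNA was detected by RT-PCR with capillary electrophoresis, and gain of signal was analysed against DMSO.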

Assay [2] addresses human Retinoid X Receptor beta (RXRb), RXRB (gene 6257) (UniProt P28702). As to the kind of experiment: ATG_RXRb_TRANS: Attagene TRANS-FACTORIAL HepG2 Assay for human Retinoid X Receptor beta (RXRb) (AID 2283013; active = hit-call score of the fitted dose curve at least 0.9, where 1 is the maximum). In a few lines:
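Chimeric receptor-Gal4 activity was assessed in transiently transfected human HepG2 cells after 24 h exposure. Transcripts from GAL4-UAS reporters were quantified by fluorescent RT-PCR and capillary electrophoresis, with DMSO as negative control and baseline.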

Assay [3] concerns the target human Thyroid Receptor alpha (THRa1), THRA (gene 7067) (UniProt P10827). Kind of assay: ATG_THRa1_TRANS: Attagene TRANS-FACTORIAL HepG2 Assay for human Thyroid Receptor alpha (THRa1) (AID 2283014; active = hit-call score of the fitted dose curve at least 0.9, where 1 is the maximum). In a few lines: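 Transcripts from GAL4-UAS-driven reporters, measured after 24 h compound exposure by RT-PCR plus capillary electrophoresis of 6-FAM-labeled fragments, were fitted for gain of signal relative to DMSO. Cells: transiently transfected HepG2 expressing NR-Gal4 chimeras.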

The target in assay [4] is human Vitamin D Receptor (VDR), VDR (gene 7421) (UniProt P11473). As to the kind of experiment: ATG_VDR_TRANS: Attagene TRANS-FACTORIAL HepG2 Assay for human Vitamin D Receptor (VDR) (AID 2283022; active = hit-call score of the fitted dose curve at least 0.9, where 1 is the maximum). Summed up: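 Transactivation by an exogenous VDR-Gal4 chimera in transiently transfected HepG2 cells was measured as reporter transcript level 24 hours after chemical treatment. RT-PCR products were analysed by capillary electrophoresis and fitted in the positive direction relative to DMSO.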
Sequence of human Vitamin D Receptor (VDR), VDR (gene 7421) (P11473 whole entry, looked up, the tested form may be a part): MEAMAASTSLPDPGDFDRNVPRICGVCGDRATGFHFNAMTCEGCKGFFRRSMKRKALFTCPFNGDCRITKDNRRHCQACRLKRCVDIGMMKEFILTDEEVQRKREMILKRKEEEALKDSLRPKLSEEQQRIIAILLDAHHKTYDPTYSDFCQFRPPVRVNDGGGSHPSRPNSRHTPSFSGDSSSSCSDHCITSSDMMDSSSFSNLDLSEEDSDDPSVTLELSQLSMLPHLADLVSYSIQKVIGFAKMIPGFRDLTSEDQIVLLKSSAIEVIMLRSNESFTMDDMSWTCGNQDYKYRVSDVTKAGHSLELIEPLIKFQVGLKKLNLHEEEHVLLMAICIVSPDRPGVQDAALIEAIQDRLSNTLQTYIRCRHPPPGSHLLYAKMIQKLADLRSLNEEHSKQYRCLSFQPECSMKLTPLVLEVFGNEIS

Read-out in assay [5]: E-selectin (Homo sapiens) (UniProt P16581)
As to the kind of experiment: BSK_3C_Eselectin: BioMAP Diversity Plus: 3C Assay for Eselectin Biomarker Activity (AID 2283015).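 For outcome: cell surface E-selectin protein quantified by ELISA 24 h after dosing.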 The settings on record: primary human endothelial cells (HUVEC); actives raise or lower the signal. In a few lines: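 E-selectin ELISA readout, fitted bidirectionally relative to DMSO, taken 24 h post-dosing in HUVEC cultures of the 3C system. Overt cytotoxicity tracked with sulforhodamine B staining of parallel wells.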

Read-out in assay [6]: Interleukin-1 alpha (IL1a), IL1A (gene 3552)
As to the kind of experiment: BSK_BE3C_IL1a: BioMAP Diversity Plus: BE3C Assay for Interleukin-1 alpha (IL1a) Biomarker Activity (AID 2283016). The following applies: primary human bronchial epithelial cells; actives raise or lower the signal. Summed up:
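Signal from IL-1a ELISA, taken 24 h after chemical dosing of human bronchial epithelial cells, is compared with DMSO as baseline using bidirectional curve fitting.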

Read-out in assay [7]: Monocyte Chemoattractant Protein-1 (MCP1), CCL2 (gene 6347)
Kind of assay: BSK_3C_MCP1: BioMAP Diversity Plus: 3C Assay for Monocyte Chemoattractant Protein-1 (MCP1) Biomarker Activity (AID 2283017). The settings on record: primary human endothelial cells (HUVEC); actives raise or lower the signal. In a few lines: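 MCP-1 was measured by ELISA 24 h after dosing in primary HUVEC 3C cultures and fitted in both directions relative to DMSO; cytotoxicity was checked by SRB total-protein staining in parallel wells.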

Read-out in assay [8]: Monocyte Chemoattractant Protein-1 (MCP1), CCL2 (gene 6347)
As to the kind of experiment: BSK_4H_MCP1: BioMAP Diversity Plus: 4H Assay for Monocyte Chemoattractant Protein-1 (MCP1) Biomarker Activity (AID 2283018). The following applies: primary human endothelial cells (HUVEC); actives raise or lower the signal. In a few lines:
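Endothelial cells from umbilical vein were treated with test chemical, then after 24 h MCP-1 levels were quantified by ELISA; endpoint values came from bidirectional fitting with DMSO as baseline of activity.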

Read-out in assay [9]: Human Leukocyte Antigen - DR isotype (HLADR), HLA-DRA (gene 3122)
Kind of assay: BSK_3C_HLADR: BioMAP Diversity Plus: 3C Assay for Human Leukocyte Antigen - DR isotype (HLADR) Biomarker Activity (AID 2283019).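 For outcome: ELISA of cell-surface HLA-DR on HUVEC 24 h after dosing.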 The following applies: primary human endothelial cells (HUVEC); actives raise or lower the signal. In a few lines: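 Bidirectional fitting against DMSO was applied to the HLA-DR ELISA signal from human umbilical vein endothelial cells, 24 h post-dose. Cytotoxicity came from parallel SRB total-protein staining; 3C proliferation was counted by SRB at 48 h.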

Read-out in assay [10]: Interleukin-8 (IL8), CXCL8 (gene 3576)
Kind of assay: BSK_3C_IL8: BioMAP Diversity Plus: 3C Assay for Interleukin-8 (IL8) Biomarker Activity (AID 2283020). The settings on record: primary human endothelial cells (HUVEC); actives raise or lower the signal. Summed up:
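Endothelial primary cells of human umbilical vein origin are dosed with chemical; after 24 h the IL-8 biomarker is measured by ELISA, and concentration–response is fitted in both directions versus DMSO.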

Read-out in assay [11]: Monokine induced gamma interferon (MIG), CXCL9 (gene 4283)
Kind of assay: BSK_3C_MIG: BioMAP Diversity Plus: 3C Assay for Monokine induced gamma interferon (MIG) Biomarker Activity (AID 2283021).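 For AC50: MIG protein level measured by immunoassay in the treated endothelial cultures.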 The settings on record: primary human endothelial cells (HUVEC); actives raise or lower the signal. In a few lines: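 Endothelial primary cells (human umbilical vein) are dosed with test chemical in the 3C system. MIG levels are measured by ELISA at 24 h and fitted in both directions relative to DMSO.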

Assay [12] can be described thus: BSK_3C_SRB: Viability Assessment in the BioMAP Diversity Plus: 3C Assay (AID 2283023).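 Note: fitted both ways against DMSO so a hit may be signal rise or drop.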 The settings on record: primary human endothelial cells (HUVEC). Summed up:
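Cytotoxicity readout in parallel HUVEC 3C cultures: after 24 h compound exposure, cells fixed with 10% TCA, stained with 0.1% SRB and read at 560 nm. Gain or loss relative to DMSO fitted.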

Read-out in assay [13]: Matrix Metallopeptidase 1 (MMP1), MMP1 (gene 4312)
Kind of assay: BSK_BE3C_MMP1: BioMAP Diversity Plus: BE3C Assay for Matrix Metallopeptidase 1 (MMP1) Biomarker Activity (AID 2283024). The following applies: primary human bronchial epithelial cells; actives raise or lower the signal. In a few lines:
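MMP1 signal, measured by ELISA after a 24 h chemical exposure of human primary bronchial epithelial cells, is analysed with bidirectional fitting using DMSO as negative control.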

Read-out in assay [14]: Pselectin, SELP (gene 6403)
As to the kind of experiment: BSK_4H_Pselectin: BioMAP Diversity Plus: 4H Assay for Pselectin Biomarker Activity (AID 2283026). The settings on record: primary human endothelial cells (HUVEC); actives raise or lower the signal. In a few lines: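 Endothelial primary cells (human umbilical vein) are dosed, incubated 24 h, and assayed for surface P-selectin by ELISA; responses in either direction are fitted relative to the DMSO negative control.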

Assay [15] is described as follows: BSK_4H_SRB: Viability Assessment in the BioMAP Diversity Plus: 4H Assay (AID 2283027).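 For AC50: curves fitted both ways versus DMSO so AC50 may be loss or gain.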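 Note: cells exposed to compound for 24 h before staining.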 The following applies: primary human endothelial cells (HUVEC). Summed up:
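HUVEC, 24 h post-dose; 10% TCA fix, 0.1% SRB stain, A560 nm. Total protein = overt cytotoxicity, parallel to biomarker read. Bidirectional fit vs DMSO baseline.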

A short description of assay [16]: BSK_BE3C_SRB: Viability Assessment in the BioMAP Diversity Plus: BE3C Assay (AID 2283028).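 For AC50: fitted both ways so AC50 may mark signal gain or loss versus DMSO.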 The following applies: primary human bronchial epithelial cells. In a few lines:
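Cytotoxicity read-out: SRB (0.1%) staining of TCA-fixed (10%) human lung bronchial epithelial cells, absorbance 560 nm, 24 h post-dosing. Curves fitted both directions relative to DMSO.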

Read-out in assay [17]: Thrombomodulin, THBD (gene 7056)
Kind of assay: BSK_3C_Thrombomodulin: BioMAP Diversity Plus: 3C Assay for Thrombomodulin Biomarker Activity (AID 2283029). The following applies: primary human endothelial cells (HUVEC); actives raise or lower the signal. In a few lines:
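Endothelial cells from umbilical vein are dosed with test chemical and incubated 24 h. Thrombomodulin is then quantified by ELISA, with DMSO serving as negative control and activity baseline.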

Assay [18] is described as follows: BSK_3C_Vis: BioMAP Diversity Plus: 3C Assay for Morphology Visualization (AID 2283025).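 Note: fitted both ways so gain or loss versus DMSO counts.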 The settings on record: primary human endothelial cells (HUVEC). Summed up: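 Morphology read by light microscopy serves as a background control for the multiplexed 3C assay in human umbilical vein endothelial cells, taken 24 h after dosing, with DMSO as the negative control and bidirectional curve fitting.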

Sequence of E-selectin (Homo sapiens) (P16581 whole entry, looked up): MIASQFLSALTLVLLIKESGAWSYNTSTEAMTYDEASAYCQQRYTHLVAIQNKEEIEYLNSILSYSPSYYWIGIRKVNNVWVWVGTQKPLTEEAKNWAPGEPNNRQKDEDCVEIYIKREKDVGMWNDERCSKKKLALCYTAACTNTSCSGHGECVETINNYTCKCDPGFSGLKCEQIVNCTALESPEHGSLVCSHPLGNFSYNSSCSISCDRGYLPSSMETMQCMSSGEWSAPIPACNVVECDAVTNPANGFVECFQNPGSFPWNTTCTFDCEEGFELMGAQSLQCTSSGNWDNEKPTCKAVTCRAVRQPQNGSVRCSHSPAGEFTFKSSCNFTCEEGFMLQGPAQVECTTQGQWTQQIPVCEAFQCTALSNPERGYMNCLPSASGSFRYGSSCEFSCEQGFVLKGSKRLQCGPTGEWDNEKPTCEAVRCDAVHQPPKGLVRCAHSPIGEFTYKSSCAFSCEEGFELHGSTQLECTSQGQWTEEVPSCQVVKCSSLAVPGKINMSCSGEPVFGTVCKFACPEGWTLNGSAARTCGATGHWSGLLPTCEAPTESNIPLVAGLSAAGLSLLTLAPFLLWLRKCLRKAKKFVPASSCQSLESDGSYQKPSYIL
Sequence of human Retinoid X Receptor beta (RXRb), RXRB (gene 6257) (P28702 whole entry, looked up, the tested form may be a part): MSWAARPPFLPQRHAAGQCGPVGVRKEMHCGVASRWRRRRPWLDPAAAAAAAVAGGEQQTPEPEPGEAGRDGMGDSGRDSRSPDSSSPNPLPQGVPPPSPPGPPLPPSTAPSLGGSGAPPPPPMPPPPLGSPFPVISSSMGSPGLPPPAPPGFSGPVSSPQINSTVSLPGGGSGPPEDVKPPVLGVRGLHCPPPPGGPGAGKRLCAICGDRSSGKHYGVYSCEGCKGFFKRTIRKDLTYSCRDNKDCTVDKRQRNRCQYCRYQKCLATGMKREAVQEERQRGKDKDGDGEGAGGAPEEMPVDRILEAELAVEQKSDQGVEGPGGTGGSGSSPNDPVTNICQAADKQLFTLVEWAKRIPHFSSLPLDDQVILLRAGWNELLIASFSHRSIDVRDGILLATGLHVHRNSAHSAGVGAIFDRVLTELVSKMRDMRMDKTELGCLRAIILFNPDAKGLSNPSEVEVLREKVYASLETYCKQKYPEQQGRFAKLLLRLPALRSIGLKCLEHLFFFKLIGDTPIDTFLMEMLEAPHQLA
Sequence of Retinoic acid receptor RXR-alpha (Homo sapiens) (P19793 whole entry, looked up, the tested form may be a part): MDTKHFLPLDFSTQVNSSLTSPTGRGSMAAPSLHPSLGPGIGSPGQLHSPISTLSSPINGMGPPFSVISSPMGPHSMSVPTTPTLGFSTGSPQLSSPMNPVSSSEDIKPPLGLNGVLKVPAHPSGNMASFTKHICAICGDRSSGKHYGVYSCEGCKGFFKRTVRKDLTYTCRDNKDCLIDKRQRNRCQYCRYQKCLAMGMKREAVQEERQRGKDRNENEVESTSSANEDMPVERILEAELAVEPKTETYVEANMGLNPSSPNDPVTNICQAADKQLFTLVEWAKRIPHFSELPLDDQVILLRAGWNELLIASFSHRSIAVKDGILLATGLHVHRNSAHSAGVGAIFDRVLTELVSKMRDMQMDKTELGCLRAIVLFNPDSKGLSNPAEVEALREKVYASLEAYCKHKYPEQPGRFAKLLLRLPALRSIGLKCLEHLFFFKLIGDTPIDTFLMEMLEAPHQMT
Sequence of human Thyroid Receptor alpha (THRa1), THRA (gene 7067) (P10827 whole entry, looked up, the tested form may be a part): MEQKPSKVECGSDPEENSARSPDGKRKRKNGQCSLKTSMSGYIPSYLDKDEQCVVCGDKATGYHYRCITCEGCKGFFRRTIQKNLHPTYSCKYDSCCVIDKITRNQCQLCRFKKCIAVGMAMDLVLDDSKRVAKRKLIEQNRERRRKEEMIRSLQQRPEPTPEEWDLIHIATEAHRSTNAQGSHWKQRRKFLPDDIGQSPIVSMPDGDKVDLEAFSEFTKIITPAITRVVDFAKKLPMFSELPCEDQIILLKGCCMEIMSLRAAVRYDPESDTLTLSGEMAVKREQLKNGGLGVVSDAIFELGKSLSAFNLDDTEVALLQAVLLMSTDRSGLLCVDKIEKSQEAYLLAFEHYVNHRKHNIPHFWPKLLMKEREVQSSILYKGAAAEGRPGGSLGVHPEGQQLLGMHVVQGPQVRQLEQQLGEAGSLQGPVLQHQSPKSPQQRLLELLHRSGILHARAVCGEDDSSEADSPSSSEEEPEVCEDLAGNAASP

Regarding `O=C(Nc1ccccc1)c1cc(Cl)ccc1O`, the outcome in [1], in assay [2], in [3] and in [4] was inactive.

As a reminder, the AC50 is the concentration at which the activity in the assay is half-maximal. Consider `c1ccc(Nc2cccc3ccccc23)cc1`, for which the AC50 in [1] was 43.4 µM (active); in assay [2], 11.9 µM (active); in assay [5], 31.5 µM (active) and 31.6 µM (active); in assay [6], 23.8 µM (active) and 28.6 µM (active); in [7], 33.1 µM (active) and 33.6 µM (active); in [8] it was 26.1 µM (active) and 21.6 µM (active). Besides, the half-maximal activity concentration (AC50) in [9] is 38.7 µM (active) and 29.6 µM (active); in assay [10], 27.6 µM (active) and 24.6 µM (active); in assay [11] it was 36.5 µM (active) and 31.8 µM (active); in assay [12], 31.8 µM (active) and 34 µM (active); in [13], 8.87 µM (active) and 4.89 µM (active); in [14] it was 35.2 µM (active) and 33 µM (active). In addition, the half-maximal activity concentration (AC50) was 33.3 µM (active) and 35.6 µM (active) in assay [15]; 27.4 µM (active) and 28.4 µM (active) in [16]. The outcome in [3] and in assay [17] was inactive.

In the case of `CCCCCC1=CCCC1=O`, the molecule was called inactive in [1], in [2], in [5], in assay [6], in assay [7] and in assay [8]. Further, the result in assay [10], in assay [11], in assay [4], in [12], in assay [18] and in assay [14] was inactive. The outcome in assay [15], in [16] and in assay [17] was inactive. The concentration at half-maximal activity (AC50) in assay [9] was 20 µM (active); in assay [13] it was 16 nM (active).

As for `CC1C(C)(C)C2=C(C(=O)CCC2)C1(C)C` (centres undefined), the outcome in assay [1] was inactive. For the same molecule, the AC50 in assay [2] was 87.6 µM (active).

As for `CCNc1nc(NC(C)(C)C)nc(OC)n1`, the result in assay [1], in [2], in assay [3], in [6], in assay [7] and in assay [8] was inactive. In addition, the result in assay [9], in assay [10], in assay [11], in assay [4], in [12] and in [13] was inactive. Besides, the outcome in assay [18], in [14], in [15], in assay [16] and in [17] was inactive.

With `CC1(C)CCC[C@]2(C)[C@H]3CC(=O)O[C@]3(C)CC[C@@H]12`, the call in assay [1] and in assay [2] was inactive.

As to `C/C=C/C=C/CCCCCCCO`, the call in assay [1] and in assay [3] was inactive.

Take `COc1cc(O)c(C(=O)c2ccccc2)cc1S(=O)(=O)O`: the call in assay [1], in assay [2] and in [4] was inactive.

`C=C[Si](OCCOC)(OCCOC)OCCOC`: the call in assay [1], in assay [3] and in [4] was inactive.

`CC1=CCC(C(C)C)C=C1` (centres undefined): the molecule was classed as inactive in assay [2].

On to `CC(C)(C)NC(=O)[C@H]1CC[C@H]2[C@@H]3CC[C@H]4NC(=O)C=C[C@]4(C)[C@H]3CC[C@]12C`, for which the result in assay [1] and in [4] was inactive.
